# Assay outcomes from PubChem.
# Hits are enriched below; roughly 0.93% of the tested compounds scored in any of these assays.
# RPL19A TOR yeast = modulators of TOR pathway RPL19A-GFP in S. cerevisiae; percent response vs DMSO, % at 10 µM; actives 0.3% (n = 330,000); S. cerevisiae RPL19A-GFP strain, flow cytometry, 3 h; stronger effect = lower value;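 active = percent response vs DMSO below 50%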;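 also: median channel GFP fluorescence of the barcoded RPL19A-GFP strain; lower means less RPL19A-GFP as with rapamycin TOR inhibition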
# CIT2 TOR yeast = alters CIT2-GFP fluorescence in TOR pathway yeast screen; S. cerevisiae CIT2-GFP strain, flow cytometry, 3 h; 100 means same as DMSO wells; GFP response vs DMSO, % at 10 µM; actives 0.065% (n = 320,000); AID 2029;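 active = GFP response relative to DMSO above a set limit, near the screen mean plus 3 SD, cut at about 150% in these data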;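 also: ratio of well median GFP fluorescence to mean of DMSO wells on the plate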
# LAP4-GFP MLPCN = modulators of TOR pathway LAP4-GFP in S. cerevisiae; actives 0.34% (n = 320,000); AID 2023; GFP response vs DMSO, % at 10 µM; S. cerevisiae LAP4-GFP multiplex, flow cytometry GFP, 3 h; median GFP as percent of DMSO wells;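 active = GFP response vs DMSO above a set limit, about the screen mean plus 3 SD, cut at about 150% in these data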
# MEP2 TOR yeast = yeast TOR pathway MEP2-GFP modulation | S. cerevisiae MEP2-GFP strain, flow cytometry GFP, 3 h; 100% = DMSO control level | GFP response vs DMSO, % at 10 µM | actives 0.51% (n = 330,000);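 active = GFP response versus DMSO above a set limit, roughly screen mean plus 3 SD, cut at about 180% in these data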;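 also: median GFP fluorescence of the barcode-gated MEP2-GFP cells per well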
# AGP1-GFP MLPCN = modulators of TOR pathway AGP1-GFP in S. cerevisiae; S. cerevisiae AGP1-GFP multiplex flow cytometry, 3 h; GFP as percent of DMSO wells; GFP response vs DMSO, % at 10 µM; actives 0.02% (n = 320,000);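 active = GFP response relative to DMSO above a set limit, near screen average plus 3 SD, cut at about 150% in these data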;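 also: median GFP channel fluorescence of the gated AGP1 strain per well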
# LAP4-GFP pick2 = second confirmation of modulators of TOR reporter LAP4-GFP in yeast; actives 20% (n = 590); GFP response vs DMSO, % at 10 µM; S. cerevisiae LAP4-GFP strain, flow cytometry GFP, 3 h; shares compounds with LAP4-GFP MLPCN;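 active = GFP signal as percent of the solvent control above about 150%, meaning raised reporter expression, limit read from the data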
# MEP2-GFP pick2 = yeast MEP2-GFP modulation, second cherry pick. shares compounds with LAP4-GFP MLPCN. S. cerevisiae MEP2-GFP strain, flow cytometry GFP, 3 h. GFP response vs DMSO, % at 10 µM. actives 10% (n = 590). AID 2622;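 active = GFP signal above 150% of the solvent control wells, that is a rise of more than half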;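 also: median channel GFP fluorescence of all gated yeast cells per well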
# RPL19A-GFP pick2 = second confirmation of modulators of TOR reporter RPL19A-GFP in yeast | S. cerevisiae RPL19A-GFP strain, flow cytometry GFP, 3 h; stronger effect = lower value; 100% means same as DMSO wells | GFP response vs DMSO, % at 10 µM | shares compounds with LAP4-GFP MLPCN | actives 3% (n = 590);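 active = under 65% GFP response relative to DMSO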;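 also: median GFP channel fluorescence per well over the all cells gate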
# CIT2-GFP pick2 = reconfirmed modulator of CIT2-GFP TOR reporter in yeast | shares compounds with LAP4-GFP MLPCN | S. cerevisiae CIT2-GFP strain, flow cytometry GFP, 3 h; DMSO control wells read 100% | GFP response vs DMSO, % at 10 µM | actives 8% (n = 590) | AID 2624;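 active = GFP response vs DMSO above about 150%, limit read from the data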;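 also: median green fluorescence per well over all gated yeast cells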
# AGP1-GFP pick2 = second confirmation of modulators of TOR reporter AGP1-GFP in yeast. percent response vs DMSO, % at 10 µM. S. cerevisiae AGP1-GFP strain, flow cytometry GFP, 3 h. 590 tested, under 10 active. shares compounds with LAP4-GFP MLPCN;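 active = over 150 percent of DMSO response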;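 also: median GFP channel fluorescence over all cells without mother daughter split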
# Yeast autofluor = counter-screen for compound autofluorescence in yeast s288c cells | 610 tested, under 10 active | fluorescence change (kMESF span) at 33 µM | S. cerevisiae s288c, 520 nm autofluorescence, flow cytometry, 3 h; stronger effect = higher value; zero means same as solvent-only cells | shares compounds with LAP4-GFP MLPCN;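 active = fluorescence span over the dose series, or activity score, above about 33, limit read from the data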
# Yeast autofl DR = TOR screen hit shows autofluorescence in yeast s288c. fluorescence change (span) at 33 µM. shares compounds with LAP4-GFP MLPCN. 110 tested, under 10 active. S. cerevisiae s288c parental, compound autofluorescence, flow cytometry, 3 h;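 active = fluorescence change span, or the activity score built from it, above 25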
# TORC1 bypass = wildtype yeast growth loss with TORC1 bypass cells unaffected. shares compounds with LAP4-GFP MLPCN. S. cerevisiae BY4741 spot growth rating, 48-72 h; stronger effect = lower value. growth rating (0-3) at 30 µM. 120 tested, under 10 active;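 active = growth rating at most 1 for wild type yeast while the TORC1 bypass strain still grows fully, rated 3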
# Hits are given with their value; . = inactive; ? = inconclusive; / = not tested or not shown.
SMILES,RPL19A TOR yeast,CIT2 TOR yeast,LAP4-GFP MLPCN,MEP2 TOR yeast,AGP1-GFP MLPCN,LAP4-GFP pick2,MEP2-GFP pick2,RPL19A-GFP pick2,CIT2-GFP pick2,AGP1-GFP pick2,Yeast autofluor,others
O=c1cc(-c2ccccc2)cc(-c2ccccc2)n1O,.,.,193.7,.,.,.,188.7,.,.,.,.,
O=C1Nc2ccccc2/C1=C\C(=O)c1ccccc1,.,.,226,.,.,/,/,/,/,/,.,
COc1ccc(CN2C(=O)c3cccnc3C2=O)cc1S(=O)(=O)N1CCOc2ccc(Cl)cc21,.,.,.,.,.,/,/,/,/,/,/,
CNc1nc(N)c([N+](=O)[O-])c(NCc2ccco2)n1,/,/,/,/,/,/,/,/,/,/,/,Yeast autofl DR=.;TORC1 bypass=.
COc1ccc(-c2nc(-c3cccs3)c(-c3cccs3)[nH]2)cc1O,.,.,164.4,.,.,.,.,.,.,.,/,
CCOc1ccc(CNc2ccc(S(N)(=O)=O)cc2)cc1,.,.,.,.,.,/,/,/,/,/,/,
CN(C)c1ccncc1C(=O)Nc1ccc(F)cc1F,.,/,/,.,/,/,/,/,/,/,/,
COc1ccc(C(C(=O)NC2CCCCC2)N(C(=O)c2snc(C(N)=O)c2N)c2ccc(OC)cc2OC)cc1 (stereo unspecified),.,.,.,.,.,/,/,/,/,/,/,
Nc1nc2ncc(CNc3ccc(C(=O)N[C@@H](CCC(=O)O)C(=O)O)cc3)nc2c(=O)[nH]1,.,.,.,.,.,.,.,.,.,.,.,
Cc1c(Br)c(=O)oc2c(Br)c(O)c(O)cc12,.,.,.,.,.,.,.,.,.,.,.,
COc1cccc(-c2ncc3ccccc3c2COC(=O)c2cccc(Br)c2)c1,.,.,159,.,.,.,.,.,.,.,/,
N=c1n(CCN2CCOCC2)c2ccccc2n1Cc1ccccc1Br,.,.,.,.,.,/,/,/,/,/,/,
Cc1nc(-c2ccc3c(c2)OCCO3)cs1,.,.,.,.,.,/,/,/,/,/,/,
COc1ccccc1CN(Cc1cc2cc(C)cc(C)c2[nH]c1=O)Cc1nnnn1CC1CCCO1 (stereo unspecified),.,.,.,.,.,/,/,/,/,/,/,
CCOc1ccc(CN2CCN(CCCn3cccn3)CC2CCO)cc1 (stereo unspecified),.,.,.,.,.,/,/,/,/,/,/,
CC(C)c1ccc(S(=O)(=O)N2CCN(C(=O)c3ccncc3)CC2)cc1,.,.,.,.,.,/,/,/,/,/,/,
O=C(Nc1cccc(C(F)(F)F)c1)Oc1ccc(Cl)c2cccnc12,.,.,202,.,.,/,/,/,/,/,.,
Cc1ccc(O)c(C(=O)CC(=O)c2ccccc2Cl)c1,.,.,.,.,.,.,.,.,.,.,/,
O=C(Nc1nnc(-c2ccc(F)cc2)o1)c1cc(Cl)sc1Cl,.,.,164,.,.,167,.,.,.,.,.,
Cc1ccc(S(=O)(=O)NCc2ccccc2)cc1C(=O)NCCc1ccc(S(N)(=O)=O)cc1,.,.,.,.,.,/,/,/,/,/,/,
Nc1ccc2c(c1)C(=O)c1ccccc1-2,.,.,.,.,.,/,/,/,/,/,/,
O=C(NCc1ccco1)/C(=C/c1ccco1)NC(=O)c1ccco1,.,.,.,.,.,/,/,/,/,/,/,
CS(=O)(=O)c1nc(-c2ccccc2)cc(C(F)(F)F)n1,.,.,160.1,.,.,/,/,/,/,/,.,
COc1ccc2c(CC(=O)OCC(=O)Nc3cccc(S(N)(=O)=O)c3)coc2c1,.,.,.,.,.,/,/,/,/,/,/,
Cc1c(C)c2cc(Cl)c(O)c(CN(C)C)c2oc1=O,.,?,.,.,.,/,/,/,/,/,/,
SMILES,RPL19A TOR yeast,CIT2 TOR yeast,LAP4-GFP MLPCN,MEP2 TOR yeast,AGP1-GFP MLPCN,LAP4-GFP pick2,MEP2-GFP pick2,RPL19A-GFP pick2,CIT2-GFP pick2,AGP1-GFP pick2,Yeast autofluor,others
O=C(NC(=S)NNC(=O)c1cnccn1)c1ccc(F)cc1,.,.,232.0,.,.,/,/,/,/,/,.,Yeast autofl DR=.;TORC1 bypass=.
CCn1c(SCc2nc3ccccc3c(=O)[nH]2)nnc1C(C)NC(=O)c1ccccc1F (stereo unspecified),.,.,.,.,.,/,/,/,/,/,/,
Cc1ccc(NC(=O)CSc2nnc(NC(=O)C3CC3)s2)cc1C,.,.,.,.,.,/,/,/,/,/,/,
COc1ccc(C2OC34CCCCC3C(C#N)(C#N)C2(C#N)C(=N)O4)cc1 (stereo unspecified),.,.,.,.,.,.,.,.,.,.,/,
N/C(Cc1ccc(Cl)cc1)=N\OC(=O)c1ccccc1,.,.,192,.,.,218,166,.,225,.,.,
CC1CCCCN1CCn1c(=S)[nH]c2cc3c(cc2c1=O)OCO3 (stereo unspecified),.,.,.,?,.,/,/,/,/,/,/,
COc1ccc(NC(=O)C2=CC=CN3CCS(=O)(=O)N=C23)c(OC)c1,.,.,.,.,.,/,/,/,/,/,/,
COc1cc(C(=O)OCC(=O)Nc2ccc(F)cc2F)cc(OC)c1OC,.,.,.,.,.,/,/,/,/,/,/,
O=C(NCCN1CCOCC1)/C(=C\c1ccccc1Cl)NC(=O)c1ccccc1,.,.,.,.,.,/,/,/,/,/,/,
CCOc1ccccc1C(=O)Nc1ccsc1C(=O)OC,.,.,.,.,.,/,/,/,/,/,/,
O=C(/C=C/c1ccccc1)c1cc(Br)ccc(=O)c1O,.,.,.,.,.,.,153.7,.,162.7,.,.,
O=C(NCCO)c1c(O)c2cccc3c2n(c1=O)CC3,.,.,.,.,.,/,/,/,/,/,/,
O=C(/C=C/c1ccccn1)c1ccc(Br)cc1O,.,.,154.8,.,.,165.3,.,.,.,.,.,
